From PubChem BioAssay AID504842 (National Center for Advancing Translational Sciences (NCATS), 2011) come the findings set out here.

Each structure is given as a SMILES string. In all, about 330,000 compounds went through this assay and about 100 (0.03%) were called active. Roughly 1% stayed inconclusive and do not appear here. For the sample, actives were picked, then their nearest neighbours and some compounds at random. A number with no mark means an inactive call. The call rests on the fitted dose curve; in most records, active means well fitted inhibition curve with a large enough effect; inconclusive means small, poorly fitted or top-dose-only effect; inactive means flat fitted curve, though single readings scatter.
On the % scale 0 is the no-effect control and ±100 the full control effect; potency means the concentration at half of the fitted maximal effect.

The assay has as its system Chaperonin Mm-Cpn (Methanococcus maripaludis). Description: Inhibitors of TCP-1 ring complex (TRiC) of Methanococcus maripaludis (MmCpn): qHTS. Further: nearly all actives have a fitted effect of over 80% in size.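 On Potency: enzyme at 25 nM with ATP substrate at 10 µM during the reaction.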 The settings on record: purified Mm-Cpn ATPase, ADP Transcreener TR-FRET; series mostly up to 76.9 µM; activity, negative = inhibition: at the top concentration. From the text: The eukaryotic chaperonin TRiC (for TCP-1 ring complex) is an essential and conserved chaperone required for the folding and activation of 10-15% of the proteins encoded by the human genome. […] The TRiC complex consist of two stacked 7-9 membered rings, each containing a central cavity. Substrates are folded within the cavity in an ATP-dependent manner. TRiC is a complex of eight different, essential proteins. As each of the genes encoding the eight subunits is essential for cell viability and no protocol has been developed to over-express this enzyme to high levels. That is why several groups studying the TRiC chaperonin have turned to the archaeal homolog of TRiC, Methanococcus maripaludis (Mm-CPN), and have used this enzyme as a model system for the study of the type II chaperonin family. Small molecule inhibitors of the Mm-CPN enzyme would be extremely useful to study the mechanism of chaperonin activity. Importantly, TRiC and Mm-CPN both require ATP hydrolysis for function. Furthermore, the ATP binding sites are highly conserved among these type II chaperonins. This provides us with an easy, well tested and straightforward assay to identify inhibitors of chaperonin activity. The Mm-CPN assay was developed in 1536-well plate format using the HTRF Transcreener ADP assay kit (Cisbio, Bedford, MA). This assay applied the time resolved fluorescence resonance energy transfer (TR-FRET) principle. ATP in the presence of Mm-CPN is converted to ADP + Pi. An antibody labeled with Eu3+-Cryptate specific and bound to ADP labeled with […] (d2) competes with the unlabeled ADP generated by Mm-CPN. The resulting TR-FRET signal is inversely proportional to the concentration of ADP in the sample. In this assay a reduction in TR-FRET signal is observed with ATP turnover. NIH Chemical Genomics Center [NCGC] NIH Molecular Libraries Probe Centers Network [MLPCN] MLPCN Grant: DA030554-01A1 Assay Submitter (PI): Judith Frydman, Stanford University
Purified Mm-CPN was supplied by the laboratory of Dr. Judith Frydman. Protein samples were stored at -80C as single use aliquots. Protein was thawed in ambient temperature water bath and placed on ice once thawed. Buffer was prepared fresh day of screen. The buffer composition below was used to prepare the working solution of the Mm-CPN protein and ATP substrate. The buffer is comprised of 30 mM TRIS pH 7.4, 100mM KCl, 5mM MgCl2, and 1mM DTT. A final concentration of 25nM Mm-CPN and 10uM ATP per well were used in the screen. Instructions according to the manufacturer were followed for the ADP Transcreener kit. Used 1536 well Greiner white, medium binding (MB), solid bottom plates. Plates were read on the PerkinElmer EnVision plate reader using Excitation = 320 nm and Emission = […], 665 nm. Protocol- 1.Dispense 1.5ul per well of working [Mm-CPN] = 50nM (or 75 ng / well) 2.Spin plate at 1000 rpm for 30 seconds 3.23nl of compound transferred per well 4.Incubate at 37degC for 10 minutes 5.Dispense 1.5ul per well of working [ATP] = 20uM 6.Incubate at 37degC for 30 minutes 7.Dispense 3ul per well of Anti-ADP Cryptate / ADP-d2 mix (prepared as instructed by Cisbio) 8.Incubate at ambient for 30 minutes 9.Read using EnVision
In general terms: In qHTS, concentration-response curves come from the screen itself.
For `COc1cccc(-n2c(N)cc(=O)nc2SCC(=O)Nc2cc(C)on2)c1`, the “activity, negative = inhibition” value is 0.0443%.
The same measure, in the same setting: the result for `CC(=O)NC(c1cccs1)c1cc(Br)c2cccnc2c1O` (centres undefined) reads -1.32%; that for `CCOC(=O)C1=C(CSc2nnnn2C)N(C)C(=O)NC1c1ccccc1` (centres undefined), -0.436%; that for `Cc1ccc2nc(SCc3nnc(-c4ccccc4[N+](=O)[O-])o3)c(C#N)cc2c1`, 0.0284%.
Same read-out and setting: the same measure for `CSc1nc2ccccc2cc1/C=C(\C#N)c1ccc(Cl)cc1Cl`: 2.17%.
Same read-out and setting: the same measure for `Nc1ccc(Cl)c(S(=O)(=O)Nc2ccccc2Cl)c1`: 1.09%; for `O=C(CN1CCN(C(=O)c2ccco2)CC1)Nc1ccc(Cl)c(C(F)(F)F)c1`: -2.16%; for `COc1ccc(-n2c(C)nn(CC3CC3)c2=O)cc1`: -3.12%.
For the molecule `Cc1ccc(S(=O)(=O)N(Cc2cccc([N+](=O)[O-])c2)C(=O)N2CCN(C)CC2)cc1`, the “activity, negative = inhibition” value was 1.85%.
The same measure, in the same setting: the result for `O=C(Cn1nc([N+](=O)[O-])nc1Br)NC1CCCCC1` reads 2.19%.
Still for that read-out and setting: the result for `O=C(COC(=O)Cn1[nH]c(=O)c2ccccc2c1=O)Nc1ncc(Cl)cc1Cl` reads 0.0983%.
Same read-out and setting: the result for `CCn1c(=O)c(=O)n(CC)c2cc(N3CCCCC3)c(NC(=O)c3ccc(Cl)cc3)cc21` reads -1.8%; that for `CCN(CC)S(=O)(=O)c1ccc(CNC(=O)CN2C(=O)NC3(CCc4ccccc43)C2=O)cc1` (centres undefined), -3.53%; that for `CC(C)(C)NC(=O)CN(C(=O)c1ccc(Cl)nc1)c1cccc2ccccc12`, -0.978%.
For `CC(C)CNC(=O)/C=C/C(=O)O`, the Potency result is “inactive”.
For `O=C1OC2(CCCCC2)CC2=C1C1O[C@](c3ccsc3)(Cc3ccccc31)O2`, the activity, negative = inhibition is -2.46% [at 15.4 µM].
Same read-out and setting: the result for `Cc1ccc(S(=O)(=O)N2CCCCC2)cc1NC(=O)CCNC(=O)c1ccccc1` reads 0.79%; that for `CCOC(=O)CN1C(=O)N[C@@H](c2ccc(Br)cc2)C(C(C)=O)=C1C`, 0.237%; that for `Cc1ccc2nc(-c3ccccn3)cc(C(=O)Nc3ccc4c(c3)OCO4)c2c1`, -7.87%.
For `CCCN1CCn2c3c(c4cc(Br)ccc42)CCCC31` (centres undefined), the “activity, negative = inhibition” value was 2.19%.
Still for that read-out and setting: the same measure for `O=C(c1c(F)cccc1F)N1CCN(c2ncc(Br)cn2)CC1`: 0.0114%; for `NC(=O)c1cc(-c2cccnc2)nc2ccc(Br)cc12`: -1.29%.
As for `FC(F)(F)c1ccc(CN2C[C@@H]3C(c4ccccc4)C4(c5ccccc5)CC3(C4)[C@H]2c2ccccc2)cc1` (some centres undefined), the “activity, negative = inhibition” value is -1.8%.
`O=C(CCNS(=O)(=O)c1ccccc1)NCCCc1ccccc1`: the “activity, negative = inhibition” value is -1.66%.
On to `CC1CCN(c2ccc(C(=O)NCc3ccc4c(c3)OCO4)cc2[N+](=O)[O-])CC1`, for which the “activity, negative = inhibition” value is 0.158%.
On the same count and under the same terms, the same measure for `Cc1cc(NC(=O)/C=C/C(=O)N(c2ccccc2C)C(C(=O)NC2CCCC2)c2ccc(F)cc2)no1` (centres undefined): 0.316%.
In the case of `C/C=N/N(c1ccccc1)c1ccccc1`, the “activity, negative = inhibition” value was -0.868%.
As for `CCCOc1ccc(C(=O)C(CCC(CNCC)C(=O)c2ccc(OCCC)cc2)CNCC)cc1` (centres undefined), the “activity, negative = inhibition” value is 0.107%.
The same measure, in the same setting: the result for `O=c1[nH]c(CSc2ccccc2)nc2c1oc1ccccc12` reads 1.87%.
The same measure, in the same setting: the result for `COc1ccccc1NC(=O)c1cc(N2C(=O)C3C4CCC(C4)C3C2=O)ccc1Cl` (centres undefined) reads 1.31%; that for `O=S(=O)(NC1CCN(S(=O)(=O)c2ccc3c(c2)OCCO3)CC1)c1c(F)cccc1F`, 0.533%; that for `CCOc1ccccc1NS(=O)(=O)c1cc2c3c(c1)C(C)C(=O)N3CCC2` (centres undefined), -0.707%.
The same measure, in the same setting: the result for `Cc1cccc(C)c1NC(=O)C(Cl)C(=O)c1ccccc1` (centres undefined) reads 0.831%; that for `COC(=O)C1CCN(C(=O)NC2CC(=O)N(c3ccc4c(c3)OCCO4)C2)CC1` (centres undefined), 3.08%.
For the molecule `COc1ccc(OC)c(S(=O)(=O)N(C)CC(=O)N2CCN(c3ccccc3)CC2)c1`, the “activity, negative = inhibition” value is -4.94%.
Still for that read-out and setting: the same measure for `Cc1cccc(C(=O)O)c1[N+](=O)[O-]`: 0.41%; for `CC(C#N)(NC(=O)CN1CCN(S(=O)(=O)c2cc(C(F)(F)F)ccc2Cl)CC1)C1CC1` (centres undefined): 3.45%; for `Cc1cccc(C(=O)Nc2ccc(Oc3cnccn3)cc2)c1`: -0.493%.
Same read-out and setting: the same measure for `COc1ccccc1Oc1ccc(N2CC(C(=O)OCC(=O)c3ccc(F)cc3)CC2=O)cc1` (centres undefined): -1.04%.
For `CC1(C)O[C@@H]2CC3C4C[C@H](F)C5=CC(=O)C=CC5(C)C4C(O)CC3(C)[C@]2(C(=O)CO)O1` (some centres undefined), the “activity, negative = inhibition” value is 1.04%.
Take `O=C(CNCc1ccc(Cl)cc1)Nc1cccc(C(=O)O)c1`: the “activity, negative = inhibition” value was -0.15%.
Regarding `COC(=O)c1sc2[nH]c(=S)n(N)c(=O)c2c1C`, the “activity, negative = inhibition” value was -11.1%.
`CCOC(=O)Cc1csc(NC(=O)COc2ccc3c(C)cc(=O)oc3c2)n1`: the Potency is 44.7 µM (active).
As for `CCOc1ccc(NC(=O)CCCCCN2C(=O)[C@@H]3Cc4ccccc4CN3C2=O)cc1`, the “activity, negative = inhibition” value was 1.25%.
Same read-out and setting: the result for `Cn1c(N)c(C(=O)COC(=O)c2cccc(S(=O)(=O)N3CCOCC3)c2)c(=O)n(C)c1=O` reads -2.55%.
Still for that read-out and setting: the same measure for `COc1ccc(CNC(=O)CN2C(=O)NC3(CCCc4sccc43)C2=O)cc1` (centres undefined): -1.41%.
`Cc1ccc(-c2nc(-c3cccnc3)sc2CC(=O)Nc2ccc(C)c(Cl)c2)cc1`: the Potency was 28.2 µM (active).
In the case of `Cc1cc(S(=O)(=O)NCC(C)C)ccc1OCC(=O)NC1CC1`, the “activity, negative = inhibition” value is -0.397%.
On the same count and under the same terms, the result for `Cc1ccc(C)c(N(CC(=O)NCc2ccco2)C(=O)CCC(=O)Nc2ccccn2)c1` reads -0.588%.
